# Measurements taken from PubChem BioAssay AID588591 (National Center for Advancing Translational Sciences (NCATS), 2011).
# Among all 390,000 compounds or so, about 4,700 (1.2%) were called active. A call without a number means that no potency is given here. Another 4% or so got no clear call; they are omitted. Calls come from the whole dose curve; as a rule, active = well fitted inhibition curve with a large enough effect; inconclusive = small, poorly fitted or top-dose-only effect, or another doubt; inactive = no such curve, though single readings can be large or run the other way. Only a selection was taken, and actives are over-represented in it overall.
# Biological target: DNA polymerase eta (Homo sapiens) (UniProt Q9Y253)
# Assay: qHTS for Inhibitors of Polymerase Eta
# Settings: recombinant Pol eta, fluorescent DNA replication assay; series mostly up to 114 µM
# In short: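 Pol eta (10 nM) was preincubated with compounds for 15 min at room temperature, after which fluorescent replication substrate (50 nM final) was added to start the reaction. Fluorescence was read kinetically at 0 and 10 min.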
# Potency is the fitted concentration of half-maximal effect.
# DNA polymerase eta (Homo sapiens), sequence (Q9Y253 whole entry, looked up): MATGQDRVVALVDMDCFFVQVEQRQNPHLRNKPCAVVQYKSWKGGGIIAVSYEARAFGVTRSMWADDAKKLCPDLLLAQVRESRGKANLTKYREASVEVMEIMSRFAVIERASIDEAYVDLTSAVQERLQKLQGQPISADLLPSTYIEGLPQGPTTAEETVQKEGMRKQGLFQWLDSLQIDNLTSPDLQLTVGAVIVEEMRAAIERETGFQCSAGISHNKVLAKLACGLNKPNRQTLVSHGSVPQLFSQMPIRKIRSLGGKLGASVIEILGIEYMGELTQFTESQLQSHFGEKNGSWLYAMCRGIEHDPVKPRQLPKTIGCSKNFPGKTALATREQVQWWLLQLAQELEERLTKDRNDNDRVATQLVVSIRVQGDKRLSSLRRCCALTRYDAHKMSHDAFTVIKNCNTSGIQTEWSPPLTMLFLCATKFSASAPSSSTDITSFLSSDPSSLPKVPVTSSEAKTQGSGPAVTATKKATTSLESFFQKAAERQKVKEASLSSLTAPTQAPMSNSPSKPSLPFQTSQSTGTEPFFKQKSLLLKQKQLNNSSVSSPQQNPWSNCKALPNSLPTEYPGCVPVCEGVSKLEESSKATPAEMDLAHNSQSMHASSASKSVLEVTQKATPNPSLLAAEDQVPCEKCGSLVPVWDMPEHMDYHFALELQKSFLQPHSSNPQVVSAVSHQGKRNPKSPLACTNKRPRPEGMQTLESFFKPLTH
row,SMILES,Potency
1,COc1ccc(NC(=O)CCCc2nnc3n(CCC(C)C)c(=O)c4sccc4n23)c(OC)c1,inactive
2,O=C(O)CCn1cc(/C=C/C(=O)c2ccc(Cl)cc2)c(-c2cccc(Br)c2)n1,56.2 µM (active)
3,Cc1c(C(=O)N(C)C)sc2c1c(=O)n(-c1ccc(F)cc1)c(=O)n2CC(=O)N(C)c1ccccc1,inactive
4,CC(=O)c1ccc(NS(=O)(=O)c2ccc(-c3cc(C)no3)s2)cc1,inactive
5,COc1cccc(CNC(=O)CCC(=O)N2CC3CCCN3c3ccccc32)c1 (stereo not given),inactive
6,CCC(=O)N1c2ccc(S(=O)(=O)NCc3ccco3)cc2CC1C (stereo not given),56.2 µM (active)
7,Nc1ccc2[nH]c(=S)sc2c1,22.4 µM (active)
8,Cc1ccc(NC(=O)Cn2cnc3nc4c(cc3c2=O)CCCC4)cc1Cl,inactive
9,CCC(=O)N1CCc2cc(CNS(=O)(=O)c3ccc(Br)s3)ccc21,inactive
10,O=C(COC(=O)c1cc(=O)[nH]c2ccccc12)Nc1nc(-c2cccc(Br)c2)cs1,inactive
11,CCOC(=O)/C=C/c1ccc(C(F)(F)F)cc1S(=O)(=O)NC(C)(C)C,inactive
12,O=C(CSc1nc(O)c(Cc2ccccc2)c(=O)[nH]1)Nc1nc2c(s1)CCCC2,inactive
13,CCOC(=O)C[C@H]1c2ccc(C(F)(F)F)cc2S(=O)(=O)N1c1ccccc1,inactive
14,Cc1ccc(S(=O)(=O)NCc2nc3nc(C)cc(C)n3n2)cc1,inactive
15,Cc1nnc(SC(C)C(=O)Nc2ccc(S(=O)(=O)NC3CCCCC3)cc2)s1 (stereo not given),inactive
16,CCOc1ccccc1CNC(=O)C1CCCN(S(=O)(=O)c2ccc3c(ccn3C)c2)C1 (stereo not given),inactive
17,COc1cccc2c(C)c(C(=O)O)[nH]c12,12.6 µM (active)
18,CCOc1cccc2c1N[C@@H](c1ccc(C(=O)O)cc1)[C@H]1CC=C[C@@H]21,8.91 µM (active)
19,COc1ccc(OC)c(-c2nc(C(N)=O)c3c(n2)n(-c2ccc4c(c2)OCO4)c(=O)n3C)c1,inactive
20,CCOc1ccccc1C(=O)Nc1ccc2c(c1)N(C)C(=O)c1ccccc1S2,inactive
21,COc1ccc(Cn2ccc3nc(C)c(C(=O)Nc4ccc(C)c(F)c4)cc3c2=O)cc1,inactive
22,COc1cc(OC)c(NC(=O)c2cc(S(=O)(=O)N3CCCC3)cn2C)cc1Cl,inactive
23,CCOc1ccc(Nc2oc(/C=C/c3ccc(F)cc3)nc2C#N)cc1,inactive
24,Cc1ccc(C)c(N2CCN(CCCNC(=O)Nc3ccc(Cl)cc3)CC2)c1,inactive
25,CCCCn1cc(S(=O)(=O)c2ccc(OCC)cc2)c(=O)c2cc(OC)c(OC)cc21,inactive
